# Results as given in paper PMC7862700, “An all-to-all approach to the identification of sequence-specific readers for epigenetic DNA modifications on cytosine”.
# Key:
# Experiment in all cases: DAPPL (digital affinity profiling via proximity ligation, sequencing); 10 mM Tris-HCl pH 7.5, 50 mM NaCl, 1 mM DTT, 4% glycerol, room temperature, 30 min; GST-TFs on glutathione beads, 16-mer random dsDNA library, 0.1% formaldehyde crosslink after washing; high values mean tight binding
# FLI1 = target: T1, FLI1 (Homo sapiens, UniProt Q01543 1-452); settings: protein: recombinant; tags: N-terminal GST; dsDNA, one strand shown
# T1 sequence: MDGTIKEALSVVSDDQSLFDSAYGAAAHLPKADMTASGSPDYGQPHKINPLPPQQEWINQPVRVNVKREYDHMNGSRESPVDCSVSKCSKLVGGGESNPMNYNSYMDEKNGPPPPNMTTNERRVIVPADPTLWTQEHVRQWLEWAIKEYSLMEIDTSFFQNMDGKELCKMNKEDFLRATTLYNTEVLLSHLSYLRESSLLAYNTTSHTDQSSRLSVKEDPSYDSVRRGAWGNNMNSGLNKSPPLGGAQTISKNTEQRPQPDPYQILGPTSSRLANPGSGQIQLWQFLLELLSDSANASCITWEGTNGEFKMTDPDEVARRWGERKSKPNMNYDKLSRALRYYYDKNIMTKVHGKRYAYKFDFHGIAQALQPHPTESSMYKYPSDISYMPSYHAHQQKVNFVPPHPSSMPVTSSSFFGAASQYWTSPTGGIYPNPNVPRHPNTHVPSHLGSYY
# Procedure, shortened: (§1)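 Human transcription factors were made in yeast as GST fusions, captured on glutathione beads and barcoded with DNA. With a tag-only sample included, the pool was incubated with 200 nmole of a random double-stranded 16-mer DNA library in Tris/NaCl/DTT/glycerol buffer at room temperature for 30 min, then crosslinked with 0.1% formaldehyde after washing, ligated by proximity, amplified and sequenced. For binding signal, each hexamer's read frequency for a factor is divided by its frequency for the tag-only sample.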
# ELK1 = target: T2, ELK1 (Homo sapiens, UniProt P19419 1-428); settings: protein: recombinant; tags: N-terminal GST; dsDNA, one strand shown
# T2 sequence: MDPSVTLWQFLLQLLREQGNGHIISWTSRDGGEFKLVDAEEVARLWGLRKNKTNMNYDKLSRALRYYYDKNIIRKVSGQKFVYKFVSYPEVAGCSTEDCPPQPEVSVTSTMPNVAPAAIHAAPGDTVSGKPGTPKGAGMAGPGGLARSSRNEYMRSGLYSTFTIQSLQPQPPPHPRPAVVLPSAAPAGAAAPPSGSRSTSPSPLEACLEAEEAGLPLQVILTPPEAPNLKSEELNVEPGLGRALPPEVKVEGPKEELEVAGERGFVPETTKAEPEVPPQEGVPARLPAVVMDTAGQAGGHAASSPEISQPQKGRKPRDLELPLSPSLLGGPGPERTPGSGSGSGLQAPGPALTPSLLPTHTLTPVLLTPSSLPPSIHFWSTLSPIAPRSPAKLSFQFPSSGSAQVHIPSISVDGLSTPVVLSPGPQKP
# Procedure, shortened: as §1
# GABPA = target: T3, GABPA (Homo sapiens, UniProt Q06546 1-454); settings: protein: recombinant; tags: N-terminal GST; dsDNA, one strand shown
# T3 sequence: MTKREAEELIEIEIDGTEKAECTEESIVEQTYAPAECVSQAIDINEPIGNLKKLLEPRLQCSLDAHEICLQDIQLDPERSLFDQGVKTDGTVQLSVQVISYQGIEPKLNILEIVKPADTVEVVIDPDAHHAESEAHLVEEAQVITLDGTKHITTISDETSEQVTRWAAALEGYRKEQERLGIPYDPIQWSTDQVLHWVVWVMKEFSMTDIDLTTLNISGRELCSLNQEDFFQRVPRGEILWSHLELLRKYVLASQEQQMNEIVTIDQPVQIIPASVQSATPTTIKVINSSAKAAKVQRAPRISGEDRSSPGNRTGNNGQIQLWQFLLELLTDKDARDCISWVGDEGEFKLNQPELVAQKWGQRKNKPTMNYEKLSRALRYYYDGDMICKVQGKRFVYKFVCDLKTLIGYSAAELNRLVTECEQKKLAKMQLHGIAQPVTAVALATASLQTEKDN
# Procedure, shortened: as §1
# ELF1 = ELF1 (Homo sapiens, UniProt P32519 1-619); settings: protein: recombinant; tags: N-terminal GST; dsDNA, one strand shown
# Chain of ELF1 (P32519 whole entry): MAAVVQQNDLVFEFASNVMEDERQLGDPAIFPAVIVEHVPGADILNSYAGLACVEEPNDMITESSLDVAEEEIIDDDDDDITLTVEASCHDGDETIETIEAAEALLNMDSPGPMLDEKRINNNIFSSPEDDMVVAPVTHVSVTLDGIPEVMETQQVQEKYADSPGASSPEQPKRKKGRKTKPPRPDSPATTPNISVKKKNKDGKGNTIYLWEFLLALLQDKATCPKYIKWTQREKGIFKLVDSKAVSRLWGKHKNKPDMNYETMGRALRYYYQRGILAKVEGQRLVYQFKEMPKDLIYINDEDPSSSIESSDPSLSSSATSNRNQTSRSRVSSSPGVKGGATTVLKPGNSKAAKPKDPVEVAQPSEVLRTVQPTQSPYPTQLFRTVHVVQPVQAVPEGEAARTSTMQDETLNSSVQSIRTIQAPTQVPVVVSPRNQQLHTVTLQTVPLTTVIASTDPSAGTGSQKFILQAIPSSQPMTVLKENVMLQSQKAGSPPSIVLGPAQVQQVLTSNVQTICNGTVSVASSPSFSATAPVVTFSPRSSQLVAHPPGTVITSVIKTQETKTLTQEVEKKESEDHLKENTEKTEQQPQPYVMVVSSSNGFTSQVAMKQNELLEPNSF
# Procedure, shortened: as §1
# SPIB = SPIB (Homo sapiens, UniProt Q01892 1-262); settings: protein: recombinant; tags: N-terminal GST; dsDNA, one strand shown
# Chain of SPIB (Q01892 whole entry): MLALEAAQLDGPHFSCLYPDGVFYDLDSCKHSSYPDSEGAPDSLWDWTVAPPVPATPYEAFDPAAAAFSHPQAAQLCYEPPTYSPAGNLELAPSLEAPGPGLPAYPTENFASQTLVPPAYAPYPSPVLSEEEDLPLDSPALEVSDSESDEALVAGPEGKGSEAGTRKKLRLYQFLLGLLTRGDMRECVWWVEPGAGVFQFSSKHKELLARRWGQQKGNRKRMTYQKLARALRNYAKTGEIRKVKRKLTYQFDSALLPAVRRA
# Procedure, shortened: as §1
# ELK3 = target: T4, ELK3 (Homo sapiens, UniProt P41970 1-407); settings: protein: recombinant; tags: N-terminal GST; dsDNA, one strand shown
# T4 sequence: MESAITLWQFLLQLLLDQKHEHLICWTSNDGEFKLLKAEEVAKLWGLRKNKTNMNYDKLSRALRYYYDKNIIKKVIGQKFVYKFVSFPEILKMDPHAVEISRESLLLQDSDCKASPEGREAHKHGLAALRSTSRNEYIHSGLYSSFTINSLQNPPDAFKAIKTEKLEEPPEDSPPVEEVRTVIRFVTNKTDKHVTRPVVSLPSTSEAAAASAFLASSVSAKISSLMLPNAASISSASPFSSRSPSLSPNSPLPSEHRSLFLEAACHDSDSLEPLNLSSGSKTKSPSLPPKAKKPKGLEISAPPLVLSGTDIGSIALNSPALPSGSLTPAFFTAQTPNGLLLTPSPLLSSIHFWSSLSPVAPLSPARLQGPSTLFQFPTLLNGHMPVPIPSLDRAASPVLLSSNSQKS
# Procedure, shortened: as §1
# HSF1 = HSF1 (Homo sapiens, UniProt Q00613 1-529); settings: protein: recombinant; tags: N-terminal GST; chain copies: 3; dsDNA, one strand shown
# Chain of HSF1 (Q00613 whole entry): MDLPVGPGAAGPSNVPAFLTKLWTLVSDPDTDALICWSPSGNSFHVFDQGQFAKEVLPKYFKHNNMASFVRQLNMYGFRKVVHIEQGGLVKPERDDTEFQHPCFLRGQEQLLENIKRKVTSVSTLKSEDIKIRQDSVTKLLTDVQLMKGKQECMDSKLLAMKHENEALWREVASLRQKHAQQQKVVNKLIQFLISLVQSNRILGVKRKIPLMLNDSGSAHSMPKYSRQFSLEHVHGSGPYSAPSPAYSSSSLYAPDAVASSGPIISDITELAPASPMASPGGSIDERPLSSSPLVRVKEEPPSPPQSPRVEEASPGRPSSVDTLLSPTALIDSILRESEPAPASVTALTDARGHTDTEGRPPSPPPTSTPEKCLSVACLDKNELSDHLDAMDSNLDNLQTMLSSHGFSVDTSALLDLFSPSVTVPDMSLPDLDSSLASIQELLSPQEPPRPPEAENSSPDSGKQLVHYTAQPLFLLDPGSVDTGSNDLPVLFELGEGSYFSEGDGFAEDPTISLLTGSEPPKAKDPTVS
# Procedure, shortened: as §1
# ELK4 = target: T5, ELK4 (Homo sapiens, UniProt P28324-2 1-405); settings: protein: recombinant; tags: N-terminal GST; dsDNA, one strand shown
# T5 sequence: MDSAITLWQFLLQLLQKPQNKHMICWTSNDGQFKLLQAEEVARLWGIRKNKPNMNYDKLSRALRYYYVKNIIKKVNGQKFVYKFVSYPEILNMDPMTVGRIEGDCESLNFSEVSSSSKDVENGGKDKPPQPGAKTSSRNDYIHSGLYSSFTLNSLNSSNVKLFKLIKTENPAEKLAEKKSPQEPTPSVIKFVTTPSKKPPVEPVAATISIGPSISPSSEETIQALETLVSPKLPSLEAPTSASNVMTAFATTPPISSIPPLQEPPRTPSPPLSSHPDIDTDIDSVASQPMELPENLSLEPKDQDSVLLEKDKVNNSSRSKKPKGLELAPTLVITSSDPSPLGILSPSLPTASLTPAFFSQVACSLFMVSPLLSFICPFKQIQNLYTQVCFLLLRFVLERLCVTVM
# Procedure, shortened: as §1
# ETV2 = target: T6, ETV2 (Homo sapiens, UniProt O00321 1-342); settings: protein: recombinant; tags: N-terminal GST; dsDNA, one strand shown
# T6 sequence: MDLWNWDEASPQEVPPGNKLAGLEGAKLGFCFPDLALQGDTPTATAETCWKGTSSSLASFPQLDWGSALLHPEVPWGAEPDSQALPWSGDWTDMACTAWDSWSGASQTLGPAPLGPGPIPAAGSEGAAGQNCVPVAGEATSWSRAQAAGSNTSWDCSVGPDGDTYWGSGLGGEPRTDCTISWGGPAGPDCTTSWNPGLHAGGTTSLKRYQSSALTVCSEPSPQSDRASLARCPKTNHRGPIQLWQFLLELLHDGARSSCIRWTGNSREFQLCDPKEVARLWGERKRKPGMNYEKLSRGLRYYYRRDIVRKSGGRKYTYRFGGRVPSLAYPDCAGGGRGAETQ
# Procedure, shortened: as §1
# ELF3 = target: T7, ELF3 (Homo sapiens, UniProt P78545 1-371); settings: protein: recombinant; tags: N-terminal GST; dsDNA, one strand shown
# T7 sequence: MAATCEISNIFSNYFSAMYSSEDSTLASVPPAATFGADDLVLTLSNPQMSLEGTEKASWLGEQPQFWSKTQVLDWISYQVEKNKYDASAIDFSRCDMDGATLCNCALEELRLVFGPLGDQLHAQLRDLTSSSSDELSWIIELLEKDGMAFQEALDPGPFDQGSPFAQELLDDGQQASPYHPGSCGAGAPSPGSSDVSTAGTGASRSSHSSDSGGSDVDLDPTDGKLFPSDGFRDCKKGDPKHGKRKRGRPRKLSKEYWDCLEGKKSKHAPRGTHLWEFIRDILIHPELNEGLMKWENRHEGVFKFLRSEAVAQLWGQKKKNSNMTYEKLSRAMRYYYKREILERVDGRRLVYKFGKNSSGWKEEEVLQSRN
# Procedure, shortened: as §1
# ETV1 = ETV1 (Homo sapiens, UniProt P50549 1-477); settings: protein: recombinant; tags: N-terminal GST; dsDNA, one strand shown
# Chain of ETV1 (P50549 whole entry): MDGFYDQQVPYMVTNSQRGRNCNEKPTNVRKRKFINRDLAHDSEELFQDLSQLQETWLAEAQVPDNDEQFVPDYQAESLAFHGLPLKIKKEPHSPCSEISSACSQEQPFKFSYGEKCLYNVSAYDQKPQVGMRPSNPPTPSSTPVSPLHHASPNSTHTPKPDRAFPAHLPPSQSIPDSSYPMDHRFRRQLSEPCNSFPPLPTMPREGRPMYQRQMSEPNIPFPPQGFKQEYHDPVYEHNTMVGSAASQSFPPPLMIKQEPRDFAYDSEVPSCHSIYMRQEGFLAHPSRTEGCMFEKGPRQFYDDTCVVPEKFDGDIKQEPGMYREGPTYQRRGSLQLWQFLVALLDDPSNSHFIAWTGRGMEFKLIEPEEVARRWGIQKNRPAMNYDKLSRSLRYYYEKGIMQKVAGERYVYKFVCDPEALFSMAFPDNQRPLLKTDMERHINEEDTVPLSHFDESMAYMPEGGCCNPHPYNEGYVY
# Procedure, shortened: as §1
# ETV3L = target: T8, ETV3L (Homo sapiens, UniProt Q6ZN32 1-361); settings: protein: recombinant; tags: N-terminal GST; dsDNA, one strand shown
# T8 sequence: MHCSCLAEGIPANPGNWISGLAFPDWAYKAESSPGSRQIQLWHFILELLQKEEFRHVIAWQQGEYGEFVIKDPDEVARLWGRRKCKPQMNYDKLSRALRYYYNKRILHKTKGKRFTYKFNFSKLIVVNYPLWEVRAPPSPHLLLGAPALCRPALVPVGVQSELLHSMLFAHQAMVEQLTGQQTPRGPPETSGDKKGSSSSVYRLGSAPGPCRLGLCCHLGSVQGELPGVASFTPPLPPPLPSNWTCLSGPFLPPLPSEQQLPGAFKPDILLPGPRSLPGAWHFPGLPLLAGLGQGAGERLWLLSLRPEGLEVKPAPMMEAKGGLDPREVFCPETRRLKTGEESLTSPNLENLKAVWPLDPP
# Procedure, shortened: as §1
# ETV7 = target: T9, ETV7 (Homo sapiens, UniProt Q9Y603 1-341); settings: protein: recombinant; tags: N-terminal GST; dsDNA, one strand shown
# T9 sequence: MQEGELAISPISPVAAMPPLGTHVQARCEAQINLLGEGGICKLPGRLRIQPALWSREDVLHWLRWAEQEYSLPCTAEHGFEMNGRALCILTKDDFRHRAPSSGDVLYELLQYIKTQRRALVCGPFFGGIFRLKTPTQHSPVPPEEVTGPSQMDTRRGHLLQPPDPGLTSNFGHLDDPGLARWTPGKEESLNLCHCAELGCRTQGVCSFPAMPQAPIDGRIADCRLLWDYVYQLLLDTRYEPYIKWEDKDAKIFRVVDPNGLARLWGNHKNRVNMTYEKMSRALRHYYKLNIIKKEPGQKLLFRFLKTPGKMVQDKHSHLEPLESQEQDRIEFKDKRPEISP
# Procedure, shortened: as §1
# ETV3 = target: T10, ETV3 (Homo sapiens, UniProt P41162-2 1-143); settings: protein: recombinant; tags: N-terminal GST; dsDNA, one strand shown
# T10 sequence: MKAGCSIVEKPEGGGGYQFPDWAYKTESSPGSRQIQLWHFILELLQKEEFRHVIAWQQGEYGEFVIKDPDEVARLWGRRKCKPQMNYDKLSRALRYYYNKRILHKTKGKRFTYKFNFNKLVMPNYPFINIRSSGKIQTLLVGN
# Procedure, shortened: as §1
sequence,measurement,setting,value
GGTTCT,binding signal,FLI1,"1.07 fold enrichment (6-mer frequency, TF over GST control)"
same,binding signal,ELK1,"1.02 fold enrichment (6-mer frequency, TF over GST control)"
same,binding signal,GABPA,"1.02 fold enrichment (6-mer frequency, TF over GST control)"
same,binding signal,ELF1,"1.03 fold enrichment (6-mer frequency, TF over GST control)"
same,binding signal,SPIB,"1.05 fold enrichment (6-mer frequency, TF over GST control)"
same,binding signal,ELK3,"1.11 fold enrichment (6-mer frequency, TF over GST control)"
same,binding signal,HSF1,"1.54 fold enrichment (6-mer frequency, TF over GST control)"
same,binding signal,ELK4,"1.03 fold enrichment (6-mer frequency, TF over GST control)"
same,binding signal,ETV2,"1.19 fold enrichment (6-mer frequency, TF over GST control)"
same,binding signal,ELF3,"1.08 fold enrichment (6-mer frequency, TF over GST control)"
same,binding signal,ETV1,"1.01 fold enrichment (6-mer frequency, TF over GST control)"
same,binding signal,ETV3L,"1.01 fold enrichment (6-mer frequency, TF over GST control)"
same,binding signal,ETV7,"1.01 fold enrichment (6-mer frequency, TF over GST control)"
same,binding signal,ETV3,"1 fold enrichment (6-mer frequency, TF over GST control)"
